# Results: article PMC7862700, “An all-to-all approach to the identification of sequence-specific readers for epigenetic DNA modifications on cytosine”
# Experiments:
# Assay in all cases: DAPPL (digital affinity profiling via proximity ligation, sequencing); 10 mM Tris-HCl pH 7.5, 50 mM NaCl, 1 mM DTT, 4% glycerol, room temperature, 30 min; GST-TFs on glutathione beads, 16-mer random dsDNA library, 0.1% formaldehyde crosslink after washing; high values mean tight binding
# FLI1 = molecular target: T1, FLI1 (Homo sapiens, UniProt Q01543 1-452); details: protein: recombinant; tags: N-terminal GST; dsDNA, one strand shown
# T1 sequence: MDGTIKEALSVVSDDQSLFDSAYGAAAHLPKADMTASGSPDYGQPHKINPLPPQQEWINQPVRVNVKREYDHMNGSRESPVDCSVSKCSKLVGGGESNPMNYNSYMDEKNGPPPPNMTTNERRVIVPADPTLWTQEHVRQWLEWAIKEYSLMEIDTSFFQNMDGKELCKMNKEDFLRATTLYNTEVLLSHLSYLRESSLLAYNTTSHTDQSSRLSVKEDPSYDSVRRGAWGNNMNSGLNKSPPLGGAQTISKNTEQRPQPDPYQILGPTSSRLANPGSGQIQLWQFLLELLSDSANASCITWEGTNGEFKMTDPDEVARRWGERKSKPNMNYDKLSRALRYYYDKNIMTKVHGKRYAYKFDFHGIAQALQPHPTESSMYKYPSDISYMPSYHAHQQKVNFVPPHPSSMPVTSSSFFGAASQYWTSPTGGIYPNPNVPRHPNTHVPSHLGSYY
# In short: (§1)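 Pools were built from human transcription factors expressed in yeast as GST fusions, captured on glutathione beads and DNA-barcoded, along with a tag-only sample. Incubation with 200 nmole of a 16-mer random double-stranded DNA library lasted 30 min at room temperature in Tris/NaCl/DTT/glycerol buffer, and was followed by washing, 0.1% formaldehyde crosslinking, proximity ligation, PCR amplification and Illumina NextSeq500 sequencing. Binding signal is the quotient of each hexamer's read frequency for a factor and its frequency for the tag-only sample.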
# ELK1 = molecular target: T2, ELK1 (Homo sapiens, UniProt P19419 1-428); details: protein: recombinant; tags: N-terminal GST; dsDNA, one strand shown
# T2 sequence: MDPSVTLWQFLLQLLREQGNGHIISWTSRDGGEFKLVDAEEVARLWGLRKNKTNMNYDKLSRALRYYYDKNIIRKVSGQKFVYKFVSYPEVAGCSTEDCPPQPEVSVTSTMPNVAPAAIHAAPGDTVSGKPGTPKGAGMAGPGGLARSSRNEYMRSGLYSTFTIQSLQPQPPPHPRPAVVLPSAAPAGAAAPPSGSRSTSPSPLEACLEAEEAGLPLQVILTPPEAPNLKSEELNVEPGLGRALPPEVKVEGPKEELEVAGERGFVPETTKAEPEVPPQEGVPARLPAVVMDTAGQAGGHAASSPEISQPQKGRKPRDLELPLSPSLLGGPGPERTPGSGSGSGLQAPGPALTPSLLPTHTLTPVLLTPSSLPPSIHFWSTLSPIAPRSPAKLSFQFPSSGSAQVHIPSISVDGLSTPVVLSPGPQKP
# In short: as §1
# GABPA = molecular target: T3, GABPA (Homo sapiens, UniProt Q06546 1-454); details: protein: recombinant; tags: N-terminal GST; dsDNA, one strand shown
# T3 sequence: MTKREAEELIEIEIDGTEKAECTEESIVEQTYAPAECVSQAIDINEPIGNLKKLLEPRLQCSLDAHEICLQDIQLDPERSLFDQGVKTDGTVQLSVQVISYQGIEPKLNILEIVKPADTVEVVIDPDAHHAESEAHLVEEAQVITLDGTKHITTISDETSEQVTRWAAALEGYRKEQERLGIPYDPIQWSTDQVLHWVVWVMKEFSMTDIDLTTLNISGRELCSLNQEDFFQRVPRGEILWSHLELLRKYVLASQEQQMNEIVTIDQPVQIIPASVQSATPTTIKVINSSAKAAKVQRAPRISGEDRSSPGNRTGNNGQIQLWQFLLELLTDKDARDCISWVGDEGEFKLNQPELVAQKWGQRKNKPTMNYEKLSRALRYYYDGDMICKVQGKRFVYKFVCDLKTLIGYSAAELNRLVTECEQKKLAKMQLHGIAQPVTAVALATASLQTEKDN
# In short: as §1
# ERG = molecular target: T4, ERG (Homo sapiens, UniProt P11308 1-479); details: protein: recombinant; tags: N-terminal GST; dsDNA, one strand shown
# T4 sequence: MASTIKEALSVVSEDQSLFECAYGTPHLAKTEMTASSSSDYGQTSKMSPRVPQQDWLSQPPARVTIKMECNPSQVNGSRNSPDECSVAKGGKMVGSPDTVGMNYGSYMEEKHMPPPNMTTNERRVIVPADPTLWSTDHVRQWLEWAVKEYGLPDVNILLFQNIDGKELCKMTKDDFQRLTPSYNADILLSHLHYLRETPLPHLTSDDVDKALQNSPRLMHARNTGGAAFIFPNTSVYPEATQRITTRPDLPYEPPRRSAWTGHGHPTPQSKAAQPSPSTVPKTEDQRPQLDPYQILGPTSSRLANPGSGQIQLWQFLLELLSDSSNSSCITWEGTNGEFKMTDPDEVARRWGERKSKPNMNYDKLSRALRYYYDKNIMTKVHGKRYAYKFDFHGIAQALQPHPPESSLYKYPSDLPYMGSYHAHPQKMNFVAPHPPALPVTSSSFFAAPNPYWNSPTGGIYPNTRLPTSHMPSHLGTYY
# In short: as §1
# ELF1 = ELF1 (Homo sapiens, UniProt P32519 1-619); details: protein: recombinant; tags: N-terminal GST; dsDNA, one strand shown
# Sequence of ELF1 (P32519 whole entry): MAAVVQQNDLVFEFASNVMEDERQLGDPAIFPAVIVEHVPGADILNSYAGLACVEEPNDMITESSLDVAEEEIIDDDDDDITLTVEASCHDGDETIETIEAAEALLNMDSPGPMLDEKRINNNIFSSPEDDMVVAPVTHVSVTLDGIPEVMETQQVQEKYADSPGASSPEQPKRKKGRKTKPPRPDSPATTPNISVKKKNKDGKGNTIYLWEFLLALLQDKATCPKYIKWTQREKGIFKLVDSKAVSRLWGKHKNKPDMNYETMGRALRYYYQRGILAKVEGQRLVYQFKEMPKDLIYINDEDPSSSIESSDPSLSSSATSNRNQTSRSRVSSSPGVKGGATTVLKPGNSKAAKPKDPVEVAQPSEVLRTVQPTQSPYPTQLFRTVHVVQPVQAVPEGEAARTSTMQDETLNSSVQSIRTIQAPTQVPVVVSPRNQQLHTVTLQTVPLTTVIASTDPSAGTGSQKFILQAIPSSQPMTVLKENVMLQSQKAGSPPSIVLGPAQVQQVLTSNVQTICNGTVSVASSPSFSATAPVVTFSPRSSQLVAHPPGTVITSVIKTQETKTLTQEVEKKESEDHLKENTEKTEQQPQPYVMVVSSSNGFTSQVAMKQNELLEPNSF
# In short: as §1
# EHF = molecular target: T5, EHF (Homo sapiens, UniProt Q9NZC4 1-300); details: protein: recombinant; tags: N-terminal GST; dsDNA, one strand shown
# T5 sequence: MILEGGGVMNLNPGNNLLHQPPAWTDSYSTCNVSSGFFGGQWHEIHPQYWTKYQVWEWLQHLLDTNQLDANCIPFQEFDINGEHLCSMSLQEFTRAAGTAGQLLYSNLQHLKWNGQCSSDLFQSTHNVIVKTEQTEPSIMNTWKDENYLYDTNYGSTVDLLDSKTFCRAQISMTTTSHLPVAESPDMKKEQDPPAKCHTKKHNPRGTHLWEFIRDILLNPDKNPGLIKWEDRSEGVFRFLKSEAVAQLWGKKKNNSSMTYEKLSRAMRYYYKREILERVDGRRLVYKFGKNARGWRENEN
# In short: as §1
# SPI1 = SPI1 (Homo sapiens, UniProt P17947 1-270); details: protein: recombinant; tags: N-terminal GST; dsDNA, one strand shown
# In short: as §1
# SPIB = SPIB (Homo sapiens, UniProt Q01892 1-262); details: protein: recombinant; tags: N-terminal GST; dsDNA, one strand shown
# Sequence of SPIB (Q01892 whole entry): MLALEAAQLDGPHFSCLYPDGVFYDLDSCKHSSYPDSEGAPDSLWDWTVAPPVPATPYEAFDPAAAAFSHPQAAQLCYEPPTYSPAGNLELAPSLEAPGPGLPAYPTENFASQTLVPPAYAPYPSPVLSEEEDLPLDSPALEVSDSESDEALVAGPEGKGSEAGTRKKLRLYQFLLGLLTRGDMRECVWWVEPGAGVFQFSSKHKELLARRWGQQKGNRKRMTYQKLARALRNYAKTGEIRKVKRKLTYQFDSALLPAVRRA
# In short: as §1
# ELK3 = molecular target: T6, ELK3 (Homo sapiens, UniProt P41970 1-407); details: protein: recombinant; tags: N-terminal GST; dsDNA, one strand shown
# T6 sequence: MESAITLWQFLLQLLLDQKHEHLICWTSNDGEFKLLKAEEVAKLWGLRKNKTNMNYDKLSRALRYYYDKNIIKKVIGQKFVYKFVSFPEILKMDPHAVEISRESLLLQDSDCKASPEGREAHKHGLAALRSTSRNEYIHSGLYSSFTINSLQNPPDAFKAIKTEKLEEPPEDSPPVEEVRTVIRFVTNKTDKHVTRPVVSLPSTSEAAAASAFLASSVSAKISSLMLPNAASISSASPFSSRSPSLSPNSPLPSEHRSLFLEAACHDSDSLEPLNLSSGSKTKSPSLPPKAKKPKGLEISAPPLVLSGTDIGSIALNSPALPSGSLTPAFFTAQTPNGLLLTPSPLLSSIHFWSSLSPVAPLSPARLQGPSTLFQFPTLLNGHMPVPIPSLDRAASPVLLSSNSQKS
# In short: as §1
# FEV = molecular target: T7, FEV (Homo sapiens, UniProt Q99581 1-238); details: protein: recombinant; tags: N-terminal GST; dsDNA, one strand shown
# T7 sequence: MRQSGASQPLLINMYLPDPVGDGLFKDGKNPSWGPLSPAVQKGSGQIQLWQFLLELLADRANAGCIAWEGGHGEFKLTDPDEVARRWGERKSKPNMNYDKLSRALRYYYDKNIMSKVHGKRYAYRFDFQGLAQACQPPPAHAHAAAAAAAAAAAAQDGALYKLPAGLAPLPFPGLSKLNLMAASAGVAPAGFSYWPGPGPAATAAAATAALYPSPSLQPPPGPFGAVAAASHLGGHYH
# In short: as §1
# ETV5 = ETV5 (Homo sapiens, UniProt P41161 1-510); details: protein: recombinant; tags: N-terminal GST; dsDNA, one strand shown
# Sequence of ETV5 (P41161 whole entry): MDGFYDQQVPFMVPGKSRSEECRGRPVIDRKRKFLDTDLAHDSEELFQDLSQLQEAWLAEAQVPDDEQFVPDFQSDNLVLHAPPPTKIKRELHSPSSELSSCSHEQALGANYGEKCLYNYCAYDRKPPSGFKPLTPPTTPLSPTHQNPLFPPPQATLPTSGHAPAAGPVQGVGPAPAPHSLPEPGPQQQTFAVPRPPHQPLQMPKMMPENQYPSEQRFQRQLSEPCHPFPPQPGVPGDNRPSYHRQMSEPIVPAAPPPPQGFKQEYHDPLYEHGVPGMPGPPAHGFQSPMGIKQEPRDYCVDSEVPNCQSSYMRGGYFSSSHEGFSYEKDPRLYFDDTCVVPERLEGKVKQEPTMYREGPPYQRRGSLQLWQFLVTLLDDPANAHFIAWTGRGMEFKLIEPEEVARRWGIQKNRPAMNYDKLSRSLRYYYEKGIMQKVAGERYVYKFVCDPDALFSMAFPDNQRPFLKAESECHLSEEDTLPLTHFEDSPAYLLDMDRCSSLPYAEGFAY
# In short: as §1
# HSF1 = HSF1 (Homo sapiens, UniProt Q00613 1-529); details: protein: recombinant; tags: N-terminal GST; chain copies: 3; dsDNA, one strand shown
# Sequence of HSF1 (Q00613 whole entry): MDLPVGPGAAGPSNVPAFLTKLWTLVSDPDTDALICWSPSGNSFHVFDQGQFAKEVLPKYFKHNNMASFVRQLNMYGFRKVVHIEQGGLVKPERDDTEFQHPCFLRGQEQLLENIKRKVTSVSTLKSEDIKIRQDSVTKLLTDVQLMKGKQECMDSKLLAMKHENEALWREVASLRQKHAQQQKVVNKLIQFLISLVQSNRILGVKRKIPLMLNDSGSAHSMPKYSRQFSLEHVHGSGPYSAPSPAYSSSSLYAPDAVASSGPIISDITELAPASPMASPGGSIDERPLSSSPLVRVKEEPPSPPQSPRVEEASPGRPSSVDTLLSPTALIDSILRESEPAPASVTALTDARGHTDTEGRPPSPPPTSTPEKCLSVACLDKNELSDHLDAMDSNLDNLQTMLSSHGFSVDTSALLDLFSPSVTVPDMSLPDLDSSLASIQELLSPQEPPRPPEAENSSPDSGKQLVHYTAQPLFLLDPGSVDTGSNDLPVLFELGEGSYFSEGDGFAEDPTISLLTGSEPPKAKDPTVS
# In short: as §1
# SPIC = molecular target: T8, SPIC (Homo sapiens, UniProt Q8N5J4 1-248); details: protein: recombinant; tags: N-terminal GST; dsDNA, one strand shown
# T8 sequence: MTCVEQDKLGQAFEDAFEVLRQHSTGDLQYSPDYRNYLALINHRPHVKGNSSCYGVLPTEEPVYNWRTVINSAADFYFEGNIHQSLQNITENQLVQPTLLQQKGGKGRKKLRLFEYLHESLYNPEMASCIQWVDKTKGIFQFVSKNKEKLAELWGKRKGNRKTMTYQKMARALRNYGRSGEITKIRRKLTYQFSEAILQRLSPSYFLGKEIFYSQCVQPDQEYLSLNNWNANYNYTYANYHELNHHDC
# In short: as §1
# ELF4 = ELF4 (Homo sapiens, UniProt Q99607 1-663); details: protein: recombinant; tags: N-terminal GST; dsDNA, one strand shown
# Sequence of ELF4 (Q99607 whole entry): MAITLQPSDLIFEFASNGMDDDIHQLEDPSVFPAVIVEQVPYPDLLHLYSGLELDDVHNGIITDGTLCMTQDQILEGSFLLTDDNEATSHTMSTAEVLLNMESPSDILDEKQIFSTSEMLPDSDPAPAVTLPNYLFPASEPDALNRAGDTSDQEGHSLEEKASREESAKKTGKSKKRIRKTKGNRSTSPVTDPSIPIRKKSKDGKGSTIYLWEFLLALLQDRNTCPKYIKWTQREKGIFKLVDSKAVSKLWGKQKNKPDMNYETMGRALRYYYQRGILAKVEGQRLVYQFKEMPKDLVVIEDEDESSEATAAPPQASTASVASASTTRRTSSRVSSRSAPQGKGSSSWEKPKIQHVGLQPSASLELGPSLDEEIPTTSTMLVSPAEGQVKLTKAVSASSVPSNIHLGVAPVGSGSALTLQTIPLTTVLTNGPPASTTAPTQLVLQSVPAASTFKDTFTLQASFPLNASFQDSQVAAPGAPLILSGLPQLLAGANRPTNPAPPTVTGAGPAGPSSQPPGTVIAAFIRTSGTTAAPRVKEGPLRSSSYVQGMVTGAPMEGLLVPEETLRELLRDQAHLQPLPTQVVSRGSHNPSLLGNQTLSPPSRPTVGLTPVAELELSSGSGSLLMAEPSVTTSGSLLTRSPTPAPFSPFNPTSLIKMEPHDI
# In short: as §1
# ELK4 = molecular target: T9, ELK4 (Homo sapiens, UniProt P28324-2 1-405); details: protein: recombinant; tags: N-terminal GST; dsDNA, one strand shown
# T9 sequence: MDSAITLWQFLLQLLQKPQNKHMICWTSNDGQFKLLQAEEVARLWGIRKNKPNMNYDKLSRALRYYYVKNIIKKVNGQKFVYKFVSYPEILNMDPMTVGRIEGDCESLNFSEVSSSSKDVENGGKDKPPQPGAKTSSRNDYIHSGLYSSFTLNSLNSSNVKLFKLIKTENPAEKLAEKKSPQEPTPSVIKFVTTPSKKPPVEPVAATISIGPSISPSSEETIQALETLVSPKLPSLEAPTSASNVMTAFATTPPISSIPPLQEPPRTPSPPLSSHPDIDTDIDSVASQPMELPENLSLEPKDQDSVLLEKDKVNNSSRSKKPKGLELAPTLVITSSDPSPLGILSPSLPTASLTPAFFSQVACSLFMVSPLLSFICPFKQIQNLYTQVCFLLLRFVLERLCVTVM
# In short: as §1
# ETV2 = molecular target: T10, ETV2 (Homo sapiens, UniProt O00321 1-342); details: protein: recombinant; tags: N-terminal GST; dsDNA, one strand shown
# T10 sequence: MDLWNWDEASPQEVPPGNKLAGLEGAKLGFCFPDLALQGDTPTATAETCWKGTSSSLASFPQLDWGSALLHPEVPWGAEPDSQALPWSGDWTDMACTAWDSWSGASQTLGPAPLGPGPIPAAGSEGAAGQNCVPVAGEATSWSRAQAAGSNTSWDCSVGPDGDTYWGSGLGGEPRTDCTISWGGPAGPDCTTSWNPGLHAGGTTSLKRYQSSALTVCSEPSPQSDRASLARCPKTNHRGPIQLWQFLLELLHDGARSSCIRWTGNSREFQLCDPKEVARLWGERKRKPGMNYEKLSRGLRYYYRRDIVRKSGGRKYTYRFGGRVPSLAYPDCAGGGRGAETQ
# In short: as §1
# ELF3 = molecular target: T11, ELF3 (Homo sapiens, UniProt P78545 1-371); details: protein: recombinant; tags: N-terminal GST; dsDNA, one strand shown
# T11 sequence: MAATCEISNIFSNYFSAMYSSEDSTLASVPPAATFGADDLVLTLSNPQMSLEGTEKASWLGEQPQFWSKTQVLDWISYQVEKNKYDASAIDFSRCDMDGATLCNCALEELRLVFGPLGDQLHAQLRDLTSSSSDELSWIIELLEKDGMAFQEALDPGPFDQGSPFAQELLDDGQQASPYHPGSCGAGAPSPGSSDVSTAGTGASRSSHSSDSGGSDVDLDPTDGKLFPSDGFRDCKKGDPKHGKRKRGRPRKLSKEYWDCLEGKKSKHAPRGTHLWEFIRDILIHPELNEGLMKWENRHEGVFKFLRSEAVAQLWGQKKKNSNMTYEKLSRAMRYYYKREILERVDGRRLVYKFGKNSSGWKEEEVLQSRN
# In short: as §1
# CRX = CRX (Homo sapiens, UniProt O43186 1-299); details: protein: recombinant; tags: N-terminal GST; dsDNA, one strand shown
# Sequence of CRX (O43186 whole entry): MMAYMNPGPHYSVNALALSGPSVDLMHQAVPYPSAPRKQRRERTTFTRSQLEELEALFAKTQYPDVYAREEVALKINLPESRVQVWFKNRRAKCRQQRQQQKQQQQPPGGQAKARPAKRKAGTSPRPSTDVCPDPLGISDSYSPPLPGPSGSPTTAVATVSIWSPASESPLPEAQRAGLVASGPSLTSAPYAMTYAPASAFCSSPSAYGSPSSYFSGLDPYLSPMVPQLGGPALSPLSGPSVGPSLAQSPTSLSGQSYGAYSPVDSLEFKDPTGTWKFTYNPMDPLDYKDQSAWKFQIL
# In short: as §1
# ETV1 = ETV1 (Homo sapiens, UniProt P50549 1-477); details: protein: recombinant; tags: N-terminal GST; dsDNA, one strand shown
# Sequence of ETV1 (P50549 whole entry): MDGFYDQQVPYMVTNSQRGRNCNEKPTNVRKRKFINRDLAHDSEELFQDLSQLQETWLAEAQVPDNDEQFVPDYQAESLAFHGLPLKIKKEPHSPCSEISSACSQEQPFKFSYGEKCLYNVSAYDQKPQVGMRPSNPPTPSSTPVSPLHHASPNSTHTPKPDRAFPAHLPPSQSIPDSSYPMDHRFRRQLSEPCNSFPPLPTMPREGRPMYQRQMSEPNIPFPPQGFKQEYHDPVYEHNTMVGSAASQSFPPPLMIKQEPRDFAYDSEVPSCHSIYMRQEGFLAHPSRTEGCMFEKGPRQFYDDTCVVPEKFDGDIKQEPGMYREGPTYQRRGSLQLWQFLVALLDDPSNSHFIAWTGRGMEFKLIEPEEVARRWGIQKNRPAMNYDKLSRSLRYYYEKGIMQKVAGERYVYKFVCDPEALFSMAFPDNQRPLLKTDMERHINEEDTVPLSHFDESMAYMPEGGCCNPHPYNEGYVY
# In short: as §1
sequence,measurement,setting,value
CTAAAT,binding signal,FLI1,"1.34 fold enrichment (6-mer frequency, TF over GST control)"
same,binding signal,ELK1,"1.36 fold enrichment (6-mer frequency, TF over GST control)"
same,binding signal,GABPA,"1.31 fold enrichment (6-mer frequency, TF over GST control)"
same,binding signal,ERG,"1.34 fold enrichment (6-mer frequency, TF over GST control)"
same,binding signal,ELF1,"1.3 fold enrichment (6-mer frequency, TF over GST control)"
same,binding signal,EHF,"1.34 fold enrichment (6-mer frequency, TF over GST control)"
same,binding signal,SPI1,"1.37 fold enrichment (6-mer frequency, TF over GST control)"
same,binding signal,SPIB,"1.38 fold enrichment (6-mer frequency, TF over GST control)"
same,binding signal,ELK3,"1.37 fold enrichment (6-mer frequency, TF over GST control)"
same,binding signal,FEV,"1.3 fold enrichment (6-mer frequency, TF over GST control)"
same,binding signal,ETV5,"1.42 fold enrichment (6-mer frequency, TF over GST control)"
same,binding signal,HSF1,"1.59 fold enrichment (6-mer frequency, TF over GST control)"
same,binding signal,SPIC,"1.38 fold enrichment (6-mer frequency, TF over GST control)"
same,binding signal,ELF4,"1.36 fold enrichment (6-mer frequency, TF over GST control)"
same,binding signal,ELK4,"1.42 fold enrichment (6-mer frequency, TF over GST control)"
same,binding signal,ETV2,"1.33 fold enrichment (6-mer frequency, TF over GST control)"
same,binding signal,ELF3,"1.46 fold enrichment (6-mer frequency, TF over GST control)"
same,binding signal,CRX,"1.9 fold enrichment (6-mer frequency, TF over GST control)"
same,binding signal,ETV1,"1.42 fold enrichment (6-mer frequency, TF over GST control)"
